Reference: PubChem BioAssay (NCATS)
Where “and” joins values, the source holds several entries; their conditions need not be identical. Equal entries are not always repeated. Inconclusive results are not listed. Calls of active or inactive are those of the source. Unless noted, the call rests on the fitted dose curve.

How the values were obtained:
[1] = biological target: Estrogen receptor (Homo sapiens) (UniProt P03372); test: qHTS assay for small molecule antagonists of estrogen receptor alpha signaling (AID 588513; active means well fitted curve in the direction sought with a large enough effect in the signal ratio, with a control signal flat, not every such curve was filed as active; the % refers to the signal ratio; further: on the % scale 0 is the no-effect control and ±100 the full control effect)
Chain of Estrogen receptor (Homo sapiens) (P03372 whole entry, looked up): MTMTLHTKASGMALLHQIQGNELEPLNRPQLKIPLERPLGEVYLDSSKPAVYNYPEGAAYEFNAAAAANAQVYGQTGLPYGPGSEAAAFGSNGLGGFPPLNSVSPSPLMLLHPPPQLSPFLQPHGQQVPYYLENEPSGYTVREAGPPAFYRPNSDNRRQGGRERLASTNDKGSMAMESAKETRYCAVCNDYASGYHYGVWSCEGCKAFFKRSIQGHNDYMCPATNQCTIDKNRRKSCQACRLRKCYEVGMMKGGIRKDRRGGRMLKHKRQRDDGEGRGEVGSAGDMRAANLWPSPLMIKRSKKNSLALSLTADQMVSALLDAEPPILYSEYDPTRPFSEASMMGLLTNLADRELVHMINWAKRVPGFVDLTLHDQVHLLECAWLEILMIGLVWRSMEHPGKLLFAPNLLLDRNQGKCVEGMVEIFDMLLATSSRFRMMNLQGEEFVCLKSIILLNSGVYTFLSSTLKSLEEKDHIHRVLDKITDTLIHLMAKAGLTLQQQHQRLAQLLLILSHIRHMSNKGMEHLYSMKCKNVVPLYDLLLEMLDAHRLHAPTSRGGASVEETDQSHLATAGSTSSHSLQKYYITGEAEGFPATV
How it was run: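 Fluorescence from CCF4 substrate after 2 h at room temperature gave reporter activity; cells had been exposed to compound and 0.5nM 17-beta-estradiol for 18 h at 37 C. Hill-equation fitting yielded IC50 and maximal response.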

[2] = biological target: Estrogen receptor (Homo sapiens) (UniProt P03372); test: qHTS assay for small molecule agonists of estrogen receptor alpha signaling (AID 588514);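 further: 0% = vehicle only and 100% = reference agonist; nearly all actives have a fitted effect of over 70% in size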
How it was run: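 Read-out: CCF4 fluorescence from a beta-lactamase reporter in ER-alpha-UAS-bla HEK 293 cells after 18 hrs of compound exposure at 37 C. Normalized to 20 nM 17-beta-estradiol (100%) and DMSO (0%).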

[3] = biological target: Glucocorticoid receptor (Homo sapiens) (UniProt P04150); test: qHTS assay for small molecule agonists of glucocorticoid receptor signaling (AID 588532; active means well fitted curve in the direction sought with a large enough effect in the signal ratio, with a control signal flat; the % refers to the signal ratio;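 further: 100% = dexamethasone at 0.1 µM and 0% = DMSO only wells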); conditions: HeLa MMTV-bla, beta-lactamase ratio, agonist, 18 h; activation: stronger effect = higher value, percent of dexamethasone control, DMSO zero
Chain of Glucocorticoid receptor (Homo sapiens) (P04150 whole entry, looked up): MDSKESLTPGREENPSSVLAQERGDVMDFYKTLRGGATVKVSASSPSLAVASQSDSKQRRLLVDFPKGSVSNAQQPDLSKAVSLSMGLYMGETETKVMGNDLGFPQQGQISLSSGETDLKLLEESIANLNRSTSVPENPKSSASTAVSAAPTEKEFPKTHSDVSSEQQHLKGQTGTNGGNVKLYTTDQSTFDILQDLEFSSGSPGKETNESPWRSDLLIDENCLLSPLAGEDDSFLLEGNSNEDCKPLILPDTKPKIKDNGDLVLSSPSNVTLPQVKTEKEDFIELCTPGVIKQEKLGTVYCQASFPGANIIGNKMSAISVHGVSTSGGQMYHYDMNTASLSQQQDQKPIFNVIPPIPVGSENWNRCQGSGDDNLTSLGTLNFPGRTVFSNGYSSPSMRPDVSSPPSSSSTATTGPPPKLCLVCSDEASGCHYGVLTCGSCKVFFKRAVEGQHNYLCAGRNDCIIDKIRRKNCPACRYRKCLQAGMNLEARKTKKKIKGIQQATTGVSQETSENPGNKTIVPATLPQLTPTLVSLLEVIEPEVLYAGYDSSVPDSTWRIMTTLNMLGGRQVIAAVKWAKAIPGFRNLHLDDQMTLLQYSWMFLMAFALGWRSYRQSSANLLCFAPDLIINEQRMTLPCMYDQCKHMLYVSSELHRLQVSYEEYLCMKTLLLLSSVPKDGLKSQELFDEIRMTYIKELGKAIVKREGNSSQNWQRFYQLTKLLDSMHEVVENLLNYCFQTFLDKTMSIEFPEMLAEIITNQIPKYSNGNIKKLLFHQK
How it was run: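 MMTV-bla HeLa beta-lactamase reporter cells in 1% charcoal/dextran FBS medium, compounds up to 92 uM for 18 h at 37 C, CCF4 readout; normalized to 0.1 uM dexamethasone (100%), EC50 and efficacy from Hill fits.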

[4] = biological target: Peroxisome proliferator-activated receptor delta (Homo sapiens) (UniProt Q03181); test: qHTS assay for small molecule agonists of peroxisome proliferator-activated receptor delta signaling (AID 588534);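 further: 0% = DMSO basal wells and 100% = positive control agonist at 10 µM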
Chain of Peroxisome proliferator-activated receptor delta (Homo sapiens) (Q03181 whole entry, looked up): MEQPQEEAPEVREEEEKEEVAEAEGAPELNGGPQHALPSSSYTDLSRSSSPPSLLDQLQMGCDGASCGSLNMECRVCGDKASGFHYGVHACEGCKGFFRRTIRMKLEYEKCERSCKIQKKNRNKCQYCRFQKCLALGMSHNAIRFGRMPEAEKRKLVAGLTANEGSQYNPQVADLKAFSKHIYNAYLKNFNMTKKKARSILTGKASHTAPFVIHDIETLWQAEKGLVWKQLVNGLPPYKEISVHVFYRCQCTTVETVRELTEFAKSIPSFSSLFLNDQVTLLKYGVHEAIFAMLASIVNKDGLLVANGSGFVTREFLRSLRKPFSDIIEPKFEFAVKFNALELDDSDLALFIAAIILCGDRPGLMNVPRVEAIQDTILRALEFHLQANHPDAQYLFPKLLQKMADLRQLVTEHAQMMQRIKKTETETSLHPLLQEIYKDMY
How it was run: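 Titration series tested in agonist mode on beta-lactamase reporter cells; 18 hrs at 37 C after a 5 hr pre-incubation. Readout: CCF4 fluorescence, 2 hrs RT. Hill equation gives EC50 and maximal response.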

[5] = biological target: Peroxisome proliferator-activated receptor gamma (Homo sapiens) (UniProt P37231); test: qHTS assay for small molecule agonists of peroxisome proliferator-activated receptor gamma signaling (AID 588536; active means well fitted curve in the direction sought with a large enough effect in the signal ratio, with a control signal flat, not every such curve was filed as active; the % refers to the signal ratio;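 further: 0% = DMSO basal wells and 100% = rosiglitazone at 2 µM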)
Chain of Peroxisome proliferator-activated receptor gamma (Homo sapiens) (P37231 whole entry, looked up): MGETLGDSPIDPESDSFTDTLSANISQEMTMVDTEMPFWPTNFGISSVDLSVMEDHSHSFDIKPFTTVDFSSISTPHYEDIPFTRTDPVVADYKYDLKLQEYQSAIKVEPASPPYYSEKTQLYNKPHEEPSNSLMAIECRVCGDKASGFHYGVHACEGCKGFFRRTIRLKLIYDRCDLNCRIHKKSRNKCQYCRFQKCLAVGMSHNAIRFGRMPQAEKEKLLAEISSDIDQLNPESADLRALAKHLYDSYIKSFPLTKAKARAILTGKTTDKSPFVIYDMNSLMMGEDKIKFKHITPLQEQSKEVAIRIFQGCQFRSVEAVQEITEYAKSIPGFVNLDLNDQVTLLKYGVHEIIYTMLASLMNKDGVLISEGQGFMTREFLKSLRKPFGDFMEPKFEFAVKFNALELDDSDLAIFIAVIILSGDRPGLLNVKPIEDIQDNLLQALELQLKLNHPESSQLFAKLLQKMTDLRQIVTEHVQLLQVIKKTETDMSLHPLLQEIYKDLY
How it was run: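 Using GeneBLAzer HEK293 cells, response was quantified by CCF4 fluorescence and normalized between basal DMSO (0%) and rosiglitazone 2 uM (100%); curves yielded half-maximal stimulation concentration and efficacy.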

[6] = biological target: Vitamin D3 receptor (Homo sapiens) (UniProt P11473); test: qHTS assay for small molecule antagonists of vitamin D receptor signaling (AID 588541);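 further: receptor activated by calcitriol during compound treatment; series mostly up to about 77 µM; on the % scale 0 is the no-effect control and ±100 the full control effect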
Chain of Vitamin D3 receptor (Homo sapiens) (P11473 whole entry, looked up): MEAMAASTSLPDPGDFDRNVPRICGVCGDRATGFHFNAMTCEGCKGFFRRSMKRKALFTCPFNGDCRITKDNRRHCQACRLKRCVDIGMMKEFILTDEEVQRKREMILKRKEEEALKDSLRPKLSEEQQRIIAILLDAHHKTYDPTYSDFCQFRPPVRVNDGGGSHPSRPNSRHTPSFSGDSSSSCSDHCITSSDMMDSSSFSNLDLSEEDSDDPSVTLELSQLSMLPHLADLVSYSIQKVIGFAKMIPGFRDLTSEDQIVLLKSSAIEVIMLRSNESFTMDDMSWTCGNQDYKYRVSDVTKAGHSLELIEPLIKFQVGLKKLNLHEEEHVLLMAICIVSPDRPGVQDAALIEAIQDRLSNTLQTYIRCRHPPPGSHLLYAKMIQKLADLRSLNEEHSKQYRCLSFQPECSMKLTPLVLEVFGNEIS
How it was run: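 VDR-UAS-bla HEK293T cells in 2% charcoal-stripped FBS were stimulated with 1-alpha,25-dihydroxyvitamin D3 (3 nM final) plus compound for 16 h at 37 C. The beta-lactamase CCF4 readout was normalized to 50 nM agonist and DMSO, and Hill fits gave IC50.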

[7] = biological target: Vitamin D3 receptor (Homo sapiens) (UniProt P11473); test: qHTS assay for small molecule agonists of vitamin D receptor signaling (AID 588543);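 further: 0% = DMSO basal and 100% = reference agonist control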
How it was run: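 Reporter cells (HEK293T, VDR-UAS-bla) were seeded in medium with 2% charcoal-stripped serum and incubated 5 h, then compounds in concentration series were added for 16 h at 37 °C. Stimulation was scaled between DMSO basal and 50 nM 1α,25-dihydroxyvitamin D3.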

[8] = qHTS assay for small molecule agonists of retinoid X receptor alpha signaling (AID 588544); conditions: HEK293T RXRa-UAS-bla, beta-lactamase reporter, 18 h; 530 nm emission
[9] = biological target: Thyroid hormone receptor beta (Homo sapiens) (UniProt P10828); test: qHTS assay for small molecule agonists of thyroid hormone receptor beta signaling (AID 588545);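 further: 0% = DMSO only and 100% = 10 nM T3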
Chain of Thyroid hormone receptor beta (Homo sapiens) (P10828 whole entry, looked up): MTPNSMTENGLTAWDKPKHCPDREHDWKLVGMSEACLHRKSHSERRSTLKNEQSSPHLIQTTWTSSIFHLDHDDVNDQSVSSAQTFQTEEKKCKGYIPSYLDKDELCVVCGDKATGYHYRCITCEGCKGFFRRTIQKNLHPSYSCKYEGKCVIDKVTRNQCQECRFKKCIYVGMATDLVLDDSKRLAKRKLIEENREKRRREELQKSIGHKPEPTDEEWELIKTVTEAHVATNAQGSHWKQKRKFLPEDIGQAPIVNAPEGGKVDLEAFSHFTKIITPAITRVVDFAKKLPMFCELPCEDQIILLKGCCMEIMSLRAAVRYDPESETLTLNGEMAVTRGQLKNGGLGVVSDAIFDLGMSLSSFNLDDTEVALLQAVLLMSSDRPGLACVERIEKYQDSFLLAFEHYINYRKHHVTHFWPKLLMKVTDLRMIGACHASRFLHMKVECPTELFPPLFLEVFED
How it was run: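 Efficacy and EC50 values derive from Hill fits of qHTS titration data, normalized to 10 nM T3 and DMSO-only wells. HEK 293 reporter cells were stimulated for 18 hrs at 37 C, with beta-lactamase activity measured by CCF4 fluorescence.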

[10] = qHTS assay for small molecule antagonists of retinoid X receptor alpha signaling (AID 588546; active means well fitted inhibition curve with a large enough effect in the signal ratio, with a control signal flat, not every such curve was filed as active; the % refers to the signal ratio;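 further: cells stimulated with 9-cis-retinoic acid as agonist; on the % scale 0 is the no-effect control and ±100 the full control effect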); conditions: HEK293T RXRa-UAS-bla, beta-lactamase ratio, antagonist mode; measured here: W530 green channel, cytotoxicity proxy
How it was run: (§1)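 Beta-lactamase reporter inhibition, read as CCF4 fluorescence ratio (ex 405, em 460/530 nm) after 2 h at RT. HEK293T UAS-bla cells, 2500/well, were stimulated with 9-cis-RA at 500 or 100 nM final alongside test compound for 18 h at 37 C.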

[11] = biological target: Retinoic acid receptor RXR-alpha (Homo sapiens) (UniProt P19793); test: as above; conditions: HEK293T RXRa-UAS-bla, beta-lactamase ratio, antagonist mode
Chain of Retinoic acid receptor RXR-alpha (Homo sapiens) (P19793 whole entry, looked up): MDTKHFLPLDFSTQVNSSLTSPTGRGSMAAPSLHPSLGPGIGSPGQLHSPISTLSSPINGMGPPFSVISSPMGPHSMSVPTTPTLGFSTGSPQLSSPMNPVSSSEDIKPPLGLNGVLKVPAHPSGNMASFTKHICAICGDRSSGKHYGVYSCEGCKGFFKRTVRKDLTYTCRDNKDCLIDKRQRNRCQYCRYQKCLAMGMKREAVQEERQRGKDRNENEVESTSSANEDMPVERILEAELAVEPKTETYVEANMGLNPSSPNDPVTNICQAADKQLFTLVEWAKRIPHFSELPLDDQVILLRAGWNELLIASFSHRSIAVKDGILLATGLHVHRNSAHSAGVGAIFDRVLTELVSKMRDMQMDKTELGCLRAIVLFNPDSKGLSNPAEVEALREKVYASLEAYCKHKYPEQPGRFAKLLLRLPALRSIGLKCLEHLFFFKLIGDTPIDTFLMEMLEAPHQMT
How it was run: as §1

[12] = qHTS assay for small molecule activators of the p53 signaling pathway (AID 651743; active means well fitted activation curve with a large enough effect in the signal ratio, not every such curve was filed as active; the % refers to the signal ratio; further: series mostly up to about 92 µM; % of control where 0% means no effect); conditions: HCT-116 p53RE-bla, beta-lactamase FRET ratio, 16 h; activation: stronger effect = higher value
How it was run: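 Reporter: beta-lactamase driven by p53 response elements, stably integrated in HCT-116 cells. Cells seeded at 4,000/well, 5 h preincubation, compound (DMSO) 16 h at 37 C; B/G FRET substrate 2 h RT; fluorescence intensity read.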

[13] = qHTS assay for small molecule activators of the nuclear factor-kappa B (NF-kB) signaling pathway (AID 651749; active means well fitted activation curve with a large enough effect in the signal ratio; the % refers to the signal ratio; further: series mostly up to about 77 µM; % of control where 0% means no effect); conditions: NF-kB-bla ME-180 cells, beta-lactamase FRET ratio, 16 h; activation: stronger effect = higher value
How it was run: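 NF-kB-bla ME-180 cells, 2,000/well; 23 nL compound or DMSO pinned; 16 hr, 37C/5% CO2; beta-lactamase FRET read-out.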

[14] = qHTS assay for environmental chemicals that activate the Aryl hydrocarbon Receptor (AhR) signaling pathway (AID 651777; active means well fitted curve in the direction sought with a large enough effect; an effect the other way counts as inactive or inconclusive; further: nearly all actives have a fitted effect of over 15% in size; further: potency means the concentration at half of the fitted maximal effect; on activation: % of control where 0% means no effect); conditions: 1A2-DRE human hepatoma cells, luciferase, 24 h; activation: stronger effect = higher value
How it was run: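 Stable CYP1A2 promoter/DRE-luciferase human hepatoma line treated 24 hr; One-Glo luminescence, 30 min RT.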

[15] = biological target: Peroxisome proliferator-activated receptor alpha (Homo sapiens) (UniProt Q07869); test: qHTS assay for small molecule agonists of the peroxisome proliferator-activated receptor alpha (PPARalpha) signaling pathway (AID 651778; active means well fitted curve in the direction sought with a large enough effect; an effect the other way counts as inactive or inconclusive; further: % of control where 0% means no effect); conditions: PathHunter PPARalpha complementation, chemiluminescence, 6 h; max response: stronger effect = higher value
Chain of Peroxisome proliferator-activated receptor alpha (Homo sapiens) (Q07869 whole entry, looked up, the tested form may be a part): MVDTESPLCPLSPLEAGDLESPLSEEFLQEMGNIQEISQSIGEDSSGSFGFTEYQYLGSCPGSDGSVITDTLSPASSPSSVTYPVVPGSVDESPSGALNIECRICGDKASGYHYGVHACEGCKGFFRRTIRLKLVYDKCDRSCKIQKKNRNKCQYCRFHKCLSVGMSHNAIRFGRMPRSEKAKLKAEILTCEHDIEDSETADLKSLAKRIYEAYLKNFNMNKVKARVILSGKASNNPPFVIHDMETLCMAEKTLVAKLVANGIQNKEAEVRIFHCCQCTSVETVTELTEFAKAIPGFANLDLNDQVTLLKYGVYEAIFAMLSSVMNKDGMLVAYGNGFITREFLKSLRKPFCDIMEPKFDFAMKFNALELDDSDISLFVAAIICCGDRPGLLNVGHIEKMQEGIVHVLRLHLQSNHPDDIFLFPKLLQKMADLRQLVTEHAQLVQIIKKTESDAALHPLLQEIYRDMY
How it was run: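 Enzyme-fragment complementation assay in which ligand-bound PPARalpha translocates and forms an active enzyme that generates chemiluminescence. Cells were plated overnight, exposed to compound for 6 hr at 37 C, and then given detection reagent for 60 min at room temperature.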

[16] = qHTS assay for small molecule agonists of the antioxidant response element (ARE) signaling pathway measured by Nrf2-dependant transcriptional activity (AID 720636; active means well fitted curve in the direction sought with a large enough effect in the repeat runs; an effect the other way counts as inactive or inconclusive;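 further: HepG2 cells with an ARE-driven luciferase reporter; % of control where 0% means no effect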)
How it was run: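 Reporter gene assay, HepG2 ARE-luc: 16 hr compound, 37 C, 5% CO2; read-out luciferase luminescence.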

[17] = qHTS assay for small molecule agonists of the antioxidant response element (ARE) signaling pathway measured by Nrf2-dependant transcriptional activity - cell viability counter screen (AID 720653; active means well fitted curve in the direction sought with a large enough effect in the repeat runs; an effect the other way counts as inactive or inconclusive; further: on the % scale 0 is the no-effect control and ±100 the full control effect); conditions: ARE-bla HepG2 viability, CellTiter-Glo ATP luminescence, 16 h; max response: stronger effect = lower value
How it was run: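 ARE-bla HepG2 cells treated with compounds for 16 h at 37C; this counter screen measures viability as intracellular ATP by CellTiter-Glo luminescence after 30 min at room temperature.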

[18] = qHTS assay for cell viability of HEK293 cells (AID 743288; active means well fitted curve in the direction sought with a large enough effect; an effect the other way counts as inactive or inconclusive; further: on the % scale 0 is the no-effect control and ±100 the full control effect; nearly all actives have a fitted effect of over 50% in size); conditions: ATP luminescence (CellTiter-Glo), 18 h; max response: stronger effect = lower value
How it was run: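 Viable-cell counts were inferred from luciferase-based ATP content in HEK293 cells seeded at 2,000/well, pre-incubated ≥5 h, then dosed with DMSO-solubilised compounds for 18 h at 37 C.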

[19] = qHTS assay for cell viability of the p53RE-bla HCT-116 cell line (AID 743292; active means well fitted curve in the direction sought with a large enough effect; an effect the other way counts as inactive or inconclusive; further: on the % scale 0 is the no-effect control and ±100 the full control effect; nearly all actives have a fitted effect of over 55% in size)
How it was run: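 Readout: CellTiter-Glo luminescence after 30 min RT. Treatment: compounds in DMSO, 16 h, 37 C. Cells: CellSensor p53RE-bla HCT-116, 4,000/well, preincubated 5 h.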

Row | Compound | Potency [1] | Potency [2] | activation [3] | outcome [4] | Potency [5] | Potency [6] | outcome [7] | max response [8] | Potency [9] | max response [10] | max response [11] | activation [12] | activation [13] | activation [14] | max response [15] | Potency [16] | max response [17] | max response [18] | Potency [19] | Potency [14]
1 | CNC(=O)Oc1ccc(N(C)C)c(C)c1 | inactive | inactive | -10.5% (inactive) | inactive | inactive | inactive | inactive | -30.4% | inactive | -12.9% | 7.08% (inactive) | 2.89% (inactive) | -0.493% (inactive) | 3.59% (inactive) | -2.96% (inactive) | inactive | 5.88% (inactive) | -1.07% (inactive) | inactive | –
2 | COc1ccc(O)c(C(C)(C)C)c1 | inactive | inactive | -14% (inactive) | – | inactive | inactive | inactive | -14.4% | inactive | -10.9% | 7.69% (inactive) | 1.43% (inactive) | – | 3.77% (inactive) | 1.63% (inactive) | inactive | 1.24% (inactive) | -7.51% (inactive) | inactive | –
3 | C/C=C(\C)C(=O)O[C@H]1C[C@@H](OC(C)=O)[C@@]2(C(=O)OC)CO[C@H]3[C@@H](O)[C@@](C)([C@]45O[C@@]4(C)[C@H]4C[C@@H]5O[C@@H]5OC=C[C@@]54O)[C@H]4[C@]1(CO[C@]4(O)C(=O)OC)[C@@H]32 | inactive | inactive | 4.96% (inactive) | inactive | inactive | inactive | inactive | -0.369% | inactive | -5.84% | 9.93% (inactive) | 6.01% (inactive) | -1.4% (inactive) | -0.999% (inactive) | -3.71% (inactive) | inactive | -22.9% (inactive) | -0.199% (inactive) | – | –
4 | CCCCC(CC)C(=O)Cl (configuration not stated) | inactive | inactive | -0.757% (inactive) | inactive | inactive | – | – | -20.2% | inactive | -9.74% | 2.12% (inactive) | -0.76% (inactive) | -0.95% (inactive) | 0.633% (inactive) | -0.947% (inactive) | inactive | -2.12% (inactive) | -4.59% (inactive) | inactive | –
5 | Cc1cnc(C2=NC(C)(C(C)C)C(=O)N2)c(C(=O)O)c1 (configuration not stated) | inactive | inactive | 0.844% (inactive) and 5.59% (inactive) | inactive | inactive | inactive | inactive | -18.8% and -4.8% | inactive | 8.17% | 9.76% (inactive) | 0.249% (inactive) and -2.82% (inactive) | – | 1.97% (inactive) and -3.27% (inactive) | -1.29% (inactive) and -1.68% (inactive) | inactive | -15.3% (inactive) and 23.5% (inactive) | -9.43% (inactive) and 4.33% (inactive) | inactive | –
6 | Cc1cc(Cl)ccc1OCC(=O)O | inactive | inactive | -2.21% (inactive) and 11.1% (inactive) | – | inactive | inactive | inactive | -7.53% | inactive | -3.03% and 10.9% | 3.77% (inactive) and -0.223% (inactive) | -6.22% (inactive) and 0.0507% (inactive) | – | 0.725% (inactive) and -1.61% (inactive) | 0.459% (inactive) and -1.12% (inactive) | inactive | 17.3% (inactive) and -19.3% (inactive) | -1.7% (inactive) and -11.8% (inactive) | inactive | –
7 | CCOP(=S)(OCC)Oc1cnc2ccccc2n1 | inactive | inactive | -1.45% (inactive) | inactive | inactive | – | – | – | inactive | 6.33% | -25.5% (inactive) | 6.75% (inactive) | -0.487% (inactive) | – | -1.06% (inactive) | – | 3.82% (inactive) | -3.73% (inactive) | – | 35.5 µM (active)
8 | CCNc1nc(NC(C)(C)C)nc(SC)n1 | inactive | inactive | 4.35% (inactive) | inactive | inactive | inactive | inactive | -0.223% | inactive | – | – | 13.8% (inactive) | -1.56% (inactive) | 0.606% (inactive) | 1.46% (inactive) | inactive | -11.3% (inactive) | -12.7% (inactive) | – | –
9 | CCOP(=S)(OCC)Oc1ncn(-c2ccccc2)n1 | inactive | inactive | – | inactive | inactive | inactive | inactive | -6.39% | inactive | -1.85% | -7.83% (inactive) | – | 2.03% (inactive) | – | -2.29% (inactive) | inactive | -3.44% (inactive) | -0.263% (inactive) | inactive | –
